DAX1 inh-1 = inhibits human nuclear receptor DAX1; AID 504766; HEK293 Gal4-DAX1 luciferase reporter, luminescence; inhibition, % at 6.75 µM; P51843; hit rate 0.99% among 340,000;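 active = inhibition above the mean over all tested compounds plus 3 SD, cut at about 4.2% in these data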;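 also: inhibition shows as a rise in luminescence from relieved DAX1 repression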
ssDAF12 agonist = activators of S. stercoralis DAF-12 nuclear receptor. hit rate 1% among 370,000. HEK293 ssDAF-12/GRIP1 lit1-tk-luc reporter, luminescence; % of 3 µM dafachronic acid response. AID 652126. activation, % at 6.8 µM;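 active = activation above the mean over all tested compounds plus 3 SD, cut at about 0.9% in these data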
hgDAF12 agonist = agonists of H. glycines DAF-12 nuclear receptor; HEK293 GAL4-hgDAF12 UAS-luciferase reporter, agonist luminescence; normalized to butyrate control; activation, % at 6.8 µM; hit rate 1.8% among 370,000; AID 687014;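 active = activation above a cutoff set at the mean of all screened compounds plus 3 SD, cut at about 10% in these data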
DAX1 inh-2 = blocks DAX1 repression of SF-1 activated StAR promoter; HEK293T StAR-luciferase reporter, SF-1/DAX-1 repression relief; inhibition, % at 6.8 µM; hit rate 1.1% among 370,000; AID 652010;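 active = inhibition above the mean over all tested compounds plus 3 SD, cut at about 3.6% in these data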;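 also: higher inhibition means more luminescence from relief of DAX-1 repression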
AHR activator = activators of human aryl hydrocarbon receptor | AHR-responsive luciferase reporter cells, luminescence | activation, % at 5 µM | hit rate 2.5% among 320,000 | P35869 | AID 2796; in the data active = activation above about 47%
hcDAF12 agonist = activates DAF-12 receptor from parasite H. contortus; HEK293 hcDAF-12 lit1-tk-luc reporter, luminescence; 0% DMSO, 100% Δ7-dafachronic acid; activation, % at 6.8 µM; hit rate 1.4% among 370,000; AID 652067;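 active = activation above the mean of all tested compounds plus 3 SD, cut at about 5.5% in these data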
DAX1 inh confirm = confirmation of human DAX1 (NR0B1) inhibitors; shares compounds with DAX1 inh-2; HEK293T StAR-promoter luciferase reporter, SF-1/DAX-1 repression; inhibition, % at 6.8 µM; hit rate 87% among 2,400; AID 652134;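 active = inhibition above the average of every tested compound plus 3 SD, cut at about 3.8% in these data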;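 also: active compounds raise luminescence by relieving repression of the StAR reporter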
SF1 mutant ctr = counter-screen for DAX1 inhibitors: nonselective inhibitors with SF-1 AF2 mutant | shares compounds with DAX1 inh-2 | HEK293 StAR-luciferase, luminescence | inhibition, % at 6.8 µM | hit rate 78% among 2,400;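 active = inhibition above the mean of all tested compounds plus 3 SD, cut at about 3% in these data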
Numbers stand for hits; . = inactive; / = not tested or not shown. An excerpt weighted towards active compounds, which were near 5.7% of everything screened.

SMILES | DAX1 inh-1 | ssDAF12 agonist | hgDAF12 agonist | DAX1 inh-2 | AHR activator | hcDAF12 agonist | DAX1 inh confirm | SF1 mutant ctr
COc1ccc(-n2ncc3c(N4CCC(C)CC4)ncnc32)cc1 | . | . | 10 | 6.6 | . | 6.5 | 12 | 4.5
O=C(Nc1cccnc1)c1ccc(COc2cc(Cl)ccc2Cl)o1 | . | . | . | . | . | . | / | /
O=C1CN(C(=O)NCCC(=O)NC2CCCCC2)c2ccccc2N1 | . | . | . | . | . | . | / | /
COc1ccccc1CN1CCC(CNS(=O)(=O)c2cc(-c3onc(C)c3C)ccc2OC)CC1 | . | . | . | 4.6 | . | . | . | 3.1
Cc1nc(N2CCN(c3ccccc3)CC2)nc2c1C(=O)CC(c1ccccc1)C2 (stereo not drawn) | . | . | . | . | . | . | / | /
Clc1ccc2nc(-c3ccco3)c(Cc3ccsc3)n2c1 | / | . | . | . | / | . | / | /
CC[C@@H](C)[C@H](C(CC(=O)N1CCCC1[C@@H](OC)[C@H](C)C(=O)N[C@H](Cc1ccccc1)c1nccs1)OC)N(C)C(=O)[C@H](NC(=O)[C@@H](C(C)C)N(C)C)C(C)C (stereo partly drawn) | . | . | . | 7.7 | / | . | 30 | .
Cn1nc(C(F)(F)F)c2cc(C(=O)Nc3ccc(F)cc3F)sc21 | . | . | . | . | . | . | / | /
COc1ccc(OC)c(CN2CCN(C(=O)CN3C(=O)NC4(CCCC4)C3=O)CC2)c1 | . | . | . | 4.9 | . | . | . | .
Cc1ccc(NC(=S)NCC(C)C)cc1 | . | . | . | . | . | . | / | /
COC(=O)C1=C(C)NC2=C(C(=O)CCC2)C1c1coc2ccccc2c1=O (stereo not drawn) | . | . | . | . | . | . | / | /
CN(C)c1ccc(C(CNC(=O)c2ccco2)N2CCCC2)cc1 (stereo not drawn) | . | . | . | . | . | . | / | /
O=C(CSc1nnc(-c2ccccc2F)o1)N1CCNC1=O | . | . | . | 7.7 | . | . | 11 | 6.8
Clc1ccc(-c2nnc(SCc3ccon3)o2)c(Cl)c1 | . | . | 16 | 7.2 | . | 6.2 | 11 | 5.4
Cc1ccc(NC(=O)c2cnccn2)nc1 | . | . | . | 4.6 | / | . | 5.0 | 3.3
O=C(Nc1ccccc1N1CCCCC1)c1ncoc1-c1ccc(F)cc1 | . | . | . | . | . | . | / | /
Oc1c(C2=NCCNC(C(F)(F)F)=C2)ccc2ccccc12 | . | . | 19 | 4.7 | / | . | 6.5 | 4.6
COc1ccc(NC(=O)c2nnn(CC(=O)Nc3ccc4c(c3)OCO4)c2N)cc1OC | . | . | . | . | . | . | / | /
COc1cccc(CC(=O)N2CCCC(CO)(Cc3ccc(F)cc3F)C2)c1 (stereo not drawn) | . | . | . | . | . | . | / | /
COc1ccc(N=C(C)C2=C(O)c3ccccc3C2=O)cc1 | . | . | 12 | 5.0 | . | . | 19 | 5.9
O=C(NCC1CCCO1)c1cc2ccccc2cc1O (stereo not drawn) | . | . | . | 5.0 | . | . | 6.1 | 4.3

Screening results: PubChem BioAssay, The Scripps Research Institute Molecular Screening Center
